For eight sequences, binding signal results are on record in article PMC7862700, “An all-to-all approach to the identification of sequence-specific readers for epigenetic DNA modifications on cytosine”.

What all share (assay): DAPPL (digital affinity profiling via proximity ligation, sequencing); 10 mM Tris-HCl pH 7.5, 50 mM NaCl, 1 mM DTT, 4% glycerol, room temperature, 30 min; GST-TFs on glutathione beads, 16-mer random dsDNA library, 0.1% formaldehyde crosslink after washing; high values mean tight binding
Holding throughout (details): protein: recombinant; tags: N-terminal GST; dsDNA, one strand shown

In one experiment the target is T1, FLI1 (Homo sapiens, UniProt Q01543 1-452).
T1 sequence: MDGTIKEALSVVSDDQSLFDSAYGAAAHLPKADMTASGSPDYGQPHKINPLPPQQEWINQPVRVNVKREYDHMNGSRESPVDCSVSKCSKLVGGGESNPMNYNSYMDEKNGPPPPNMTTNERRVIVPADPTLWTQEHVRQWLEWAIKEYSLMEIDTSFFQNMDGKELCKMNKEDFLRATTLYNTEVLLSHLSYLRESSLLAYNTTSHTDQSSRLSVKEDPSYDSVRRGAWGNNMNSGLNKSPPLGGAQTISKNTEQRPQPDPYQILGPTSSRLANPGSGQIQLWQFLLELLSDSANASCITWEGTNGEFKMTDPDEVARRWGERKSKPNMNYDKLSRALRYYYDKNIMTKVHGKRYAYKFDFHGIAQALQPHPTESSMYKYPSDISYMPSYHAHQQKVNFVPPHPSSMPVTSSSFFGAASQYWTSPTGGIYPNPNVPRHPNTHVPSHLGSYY
The method in brief:
(§1)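 Binding signal is given per hexamer as its read frequency for a factor divided by its frequency in the tag-only sample. GST-fused human transcription factors were expressed in yeast, captured on glutathione beads, barcoded with DNA and pooled with that sample, then incubated with 200 nmole of a 16-mer random double-stranded DNA library in Tris/NaCl/DTT/glycerol buffer for 30 min at room temperature. The pools were then washed, crosslinked, proximity-ligated, amplified by PCR and sequenced on an Illumina NextSeq500.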

The target of the next experiment is T2, ELK1 (Homo sapiens, UniProt P19419 1-428).
T2 sequence: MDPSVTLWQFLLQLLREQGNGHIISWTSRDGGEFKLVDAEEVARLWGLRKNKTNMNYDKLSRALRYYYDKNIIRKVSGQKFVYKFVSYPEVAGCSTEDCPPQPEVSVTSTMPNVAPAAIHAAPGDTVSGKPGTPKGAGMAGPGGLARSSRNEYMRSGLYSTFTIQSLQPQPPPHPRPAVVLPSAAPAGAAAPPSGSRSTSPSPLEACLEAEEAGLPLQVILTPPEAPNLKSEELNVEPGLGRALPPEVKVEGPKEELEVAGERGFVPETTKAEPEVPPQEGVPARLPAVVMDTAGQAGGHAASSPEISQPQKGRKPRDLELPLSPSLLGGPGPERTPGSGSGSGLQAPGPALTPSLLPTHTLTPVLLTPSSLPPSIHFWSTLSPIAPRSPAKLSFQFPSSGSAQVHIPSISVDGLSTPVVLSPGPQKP
Summed up: as §1

The next experiment has as its target T3, GABPA (Homo sapiens, UniProt Q06546 1-454).
T3 sequence: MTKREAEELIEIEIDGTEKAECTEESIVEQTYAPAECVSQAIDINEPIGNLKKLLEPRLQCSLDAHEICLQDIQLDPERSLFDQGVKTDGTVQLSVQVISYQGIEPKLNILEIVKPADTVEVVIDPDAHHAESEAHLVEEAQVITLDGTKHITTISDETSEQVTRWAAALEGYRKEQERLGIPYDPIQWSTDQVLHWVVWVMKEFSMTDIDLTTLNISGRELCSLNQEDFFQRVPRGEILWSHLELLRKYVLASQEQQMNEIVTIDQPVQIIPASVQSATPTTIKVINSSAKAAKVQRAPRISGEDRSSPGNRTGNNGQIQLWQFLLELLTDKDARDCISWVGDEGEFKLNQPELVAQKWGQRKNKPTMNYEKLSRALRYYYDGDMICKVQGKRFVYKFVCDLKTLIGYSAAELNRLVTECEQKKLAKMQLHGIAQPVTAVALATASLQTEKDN
Summed up:
as §1

The next experiment has as its target T4, ERG (Homo sapiens, UniProt P11308 1-479).
T4 sequence: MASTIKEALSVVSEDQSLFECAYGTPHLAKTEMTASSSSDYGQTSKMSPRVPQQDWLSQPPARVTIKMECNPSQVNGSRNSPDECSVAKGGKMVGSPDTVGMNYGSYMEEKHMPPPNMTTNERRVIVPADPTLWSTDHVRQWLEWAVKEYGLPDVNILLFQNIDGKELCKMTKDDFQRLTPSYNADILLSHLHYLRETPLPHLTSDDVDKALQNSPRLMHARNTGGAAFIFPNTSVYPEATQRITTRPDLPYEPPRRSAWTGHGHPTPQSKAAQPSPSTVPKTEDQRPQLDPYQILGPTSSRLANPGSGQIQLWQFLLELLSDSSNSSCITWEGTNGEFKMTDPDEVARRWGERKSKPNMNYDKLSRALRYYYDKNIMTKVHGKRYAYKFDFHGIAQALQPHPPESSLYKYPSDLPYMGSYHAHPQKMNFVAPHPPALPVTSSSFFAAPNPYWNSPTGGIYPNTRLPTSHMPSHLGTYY
Summed up:
as §1

Another experiment deals with ELF1 (Homo sapiens, UniProt P32519 1-619). The method in brief: as §1
ELF1, sequence (P32519 whole entry): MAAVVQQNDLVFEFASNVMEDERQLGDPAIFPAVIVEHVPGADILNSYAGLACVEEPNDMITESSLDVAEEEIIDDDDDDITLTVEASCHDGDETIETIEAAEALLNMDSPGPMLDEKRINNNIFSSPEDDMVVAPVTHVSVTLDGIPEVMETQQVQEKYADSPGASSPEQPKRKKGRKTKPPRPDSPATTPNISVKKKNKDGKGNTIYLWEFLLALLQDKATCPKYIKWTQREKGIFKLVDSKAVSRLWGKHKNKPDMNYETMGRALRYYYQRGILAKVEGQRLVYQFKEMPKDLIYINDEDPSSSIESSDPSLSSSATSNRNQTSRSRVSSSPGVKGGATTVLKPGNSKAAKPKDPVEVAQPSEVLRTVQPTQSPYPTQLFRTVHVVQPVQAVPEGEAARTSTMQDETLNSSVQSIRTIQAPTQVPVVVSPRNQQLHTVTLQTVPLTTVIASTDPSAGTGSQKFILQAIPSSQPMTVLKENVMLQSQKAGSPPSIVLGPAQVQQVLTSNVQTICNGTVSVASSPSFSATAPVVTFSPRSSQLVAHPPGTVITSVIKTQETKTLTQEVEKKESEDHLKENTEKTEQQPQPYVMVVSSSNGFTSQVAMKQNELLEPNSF
In the next experiment the target is T5, EHF (Homo sapiens, UniProt Q9NZC4 1-300).
T5 sequence: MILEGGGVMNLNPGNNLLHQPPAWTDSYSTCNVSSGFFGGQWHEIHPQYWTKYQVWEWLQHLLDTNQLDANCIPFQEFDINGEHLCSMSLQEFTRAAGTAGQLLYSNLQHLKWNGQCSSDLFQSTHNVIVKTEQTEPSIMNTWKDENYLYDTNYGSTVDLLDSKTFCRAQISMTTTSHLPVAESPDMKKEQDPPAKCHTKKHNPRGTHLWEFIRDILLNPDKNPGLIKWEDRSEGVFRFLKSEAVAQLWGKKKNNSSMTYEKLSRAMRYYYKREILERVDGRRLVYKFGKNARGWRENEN
Summed up:
as §1

In the next experiment the target is SPI1 (Homo sapiens, UniProt P17947 1-270). Summed up:
as §1

The next experiment addresses SPIB (Homo sapiens, UniProt Q01892 1-262). Summed up:
as §1

A further experiment addresses T6, ELK3 (Homo sapiens, UniProt P41970 1-407).
T6 sequence: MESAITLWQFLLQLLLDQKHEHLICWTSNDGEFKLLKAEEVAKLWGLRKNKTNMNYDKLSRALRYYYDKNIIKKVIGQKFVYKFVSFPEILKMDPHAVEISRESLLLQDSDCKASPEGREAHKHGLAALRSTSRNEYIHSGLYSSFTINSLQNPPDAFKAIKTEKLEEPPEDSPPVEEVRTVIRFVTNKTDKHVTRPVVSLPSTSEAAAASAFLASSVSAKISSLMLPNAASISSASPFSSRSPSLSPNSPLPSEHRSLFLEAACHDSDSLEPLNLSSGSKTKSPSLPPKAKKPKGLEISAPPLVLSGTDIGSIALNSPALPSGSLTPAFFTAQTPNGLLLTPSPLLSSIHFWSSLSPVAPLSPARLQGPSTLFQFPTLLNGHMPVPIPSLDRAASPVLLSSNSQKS
Summed up: as §1

SPIB, sequence (Q01892 whole entry): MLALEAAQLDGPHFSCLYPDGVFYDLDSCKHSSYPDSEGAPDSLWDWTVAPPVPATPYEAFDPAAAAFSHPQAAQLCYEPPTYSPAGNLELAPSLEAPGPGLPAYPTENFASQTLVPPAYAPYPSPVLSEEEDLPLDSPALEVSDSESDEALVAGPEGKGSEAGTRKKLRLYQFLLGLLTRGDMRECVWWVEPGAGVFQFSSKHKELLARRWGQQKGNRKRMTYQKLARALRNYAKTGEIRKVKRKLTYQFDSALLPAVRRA

On to GGCTAG, for which the binding signal with FLI1 was 1.07 fold enrichment (6-mer frequency, TF over GST control); with ELK1, 1.11 fold enrichment (6-mer frequency, TF over GST control); with GABPA it was 1.1 fold enrichment (6-mer frequency, TF over GST control); with ERG, 1.1 fold enrichment (6-mer frequency, TF over GST control); in the experiment with ELF1, 1.09 fold enrichment (6-mer frequency, TF over GST control); in the experiment with EHF, 1.05 fold enrichment (6-mer frequency, TF over GST control). Besides, the binding signal in the experiment with SPI1 was 1.08 fold enrichment (6-mer frequency, TF over GST control); with SPIB it was 1.18 fold enrichment (6-mer frequency, TF over GST control); in the experiment with ELK3, 1 fold enrichment (6-mer frequency, TF over GST control).

With GTTCAA, the binding signal was 1.07 fold enrichment (6-mer frequency, TF over GST control) with FLI1; 1.18 fold enrichment (6-mer frequency, TF over GST control) in the experiment with ELK1; 1.17 fold enrichment (6-mer frequency, TF over GST control) with GABPA; 1.14 fold enrichment (6-mer frequency, TF over GST control) in the experiment with ERG; 1.16 fold enrichment (6-mer frequency, TF over GST control) with ELF1; 1.18 fold enrichment (6-mer frequency, TF over GST control) in the experiment with EHF. Moreover, the binding signal with SPI1 is 1.19 fold enrichment (6-mer frequency, TF over GST control); with SPIB, 1.19 fold enrichment (6-mer frequency, TF over GST control); with ELK3, 1.13 fold enrichment (6-mer frequency, TF over GST control).

As to AATTTG, the binding signal with FLI1 was 1.35 fold enrichment (6-mer frequency, TF over GST control); with ELK1, 1.22 fold enrichment (6-mer frequency, TF over GST control); with GABPA, 1.33 fold enrichment (6-mer frequency, TF over GST control); in the experiment with ERG, 1.26 fold enrichment (6-mer frequency, TF over GST control); in the experiment with ELF1, 1.26 fold enrichment (6-mer frequency, TF over GST control); with EHF it was 1.23 fold enrichment (6-mer frequency, TF over GST control). Also, the binding signal in the experiment with SPI1 was 1.33 fold enrichment (6-mer frequency, TF over GST control); with SPIB it was 1.34 fold enrichment (6-mer frequency, TF over GST control); with ELK3, 1.12 fold enrichment (6-mer frequency, TF over GST control).

Turning to TGACAA, the binding signal was 1.18 fold enrichment (6-mer frequency, TF over GST control) with FLI1; 1.19 fold enrichment (6-mer frequency, TF over GST control) with ELK1; 1.32 fold enrichment (6-mer frequency, TF over GST control) with GABPA; 1.28 fold enrichment (6-mer frequency, TF over GST control) with ERG; 1.38 fold enrichment (6-mer frequency, TF over GST control) with ELF1; 1.21 fold enrichment (6-mer frequency, TF over GST control) in the experiment with EHF. For the same sequence, the binding signal with SPI1 was 1.25 fold enrichment (6-mer frequency, TF over GST control); with SPIB, 1.14 fold enrichment (6-mer frequency, TF over GST control); in the experiment with ELK3 it was 1.12 fold enrichment (6-mer frequency, TF over GST control).

As for TCTGGG, the binding signal was 1.1 fold enrichment (6-mer frequency, TF over GST control) with FLI1; 1.06 fold enrichment (6-mer frequency, TF over GST control) with ELK1; 1.06 fold enrichment (6-mer frequency, TF over GST control) in the experiment with GABPA; 1.04 fold enrichment (6-mer frequency, TF over GST control) with ERG; 1.18 fold enrichment (6-mer frequency, TF over GST control) with ELF1; 1.09 fold enrichment (6-mer frequency, TF over GST control) with EHF. Also, the binding signal is 1.12 fold enrichment (6-mer frequency, TF over GST control) with SPI1; 1.02 fold enrichment (6-mer frequency, TF over GST control) with SPIB; 1.28 fold enrichment (6-mer frequency, TF over GST control) in the experiment with ELK3.

For TCCCGC, the binding signal with FLI1 was 1.48 fold enrichment (6-mer frequency, TF over GST control); with ELK1, 1.53 fold enrichment (6-mer frequency, TF over GST control); in the experiment with GABPA, 1.4 fold enrichment (6-mer frequency, TF over GST control); with ERG, 1.42 fold enrichment (6-mer frequency, TF over GST control); in the experiment with ELF1, 1.47 fold enrichment (6-mer frequency, TF over GST control); with EHF, 1.52 fold enrichment (6-mer frequency, TF over GST control). The binding signal in the experiment with SPI1 is 1.37 fold enrichment (6-mer frequency, TF over GST control); with SPIB, 1.48 fold enrichment (6-mer frequency, TF over GST control); with ELK3, 1.46 fold enrichment (6-mer frequency, TF over GST control).

Turning to ATTAAC, the binding signal in the experiment with FLI1 is 1.29 fold enrichment (6-mer frequency, TF over GST control); with ELK1 it was 1.16 fold enrichment (6-mer frequency, TF over GST control); with GABPA, 1.22 fold enrichment (6-mer frequency, TF over GST control); with ERG, 1.21 fold enrichment (6-mer frequency, TF over GST control); with ELF1, 1.32 fold enrichment (6-mer frequency, TF over GST control); with EHF it was 1.16 fold enrichment (6-mer frequency, TF over GST control). Moreover, the binding signal in the experiment with SPI1 was 1.18 fold enrichment (6-mer frequency, TF over GST control); with SPIB, 1.24 fold enrichment (6-mer frequency, TF over GST control); with ELK3 it was 1.26 fold enrichment (6-mer frequency, TF over GST control).

Consider CCGTAT, for which the binding signal in the experiment with FLI1 was 1.22 fold enrichment (6-mer frequency, TF over GST control); with ELK1, 1.36 fold enrichment (6-mer frequency, TF over GST control); with GABPA, 1.31 fold enrichment (6-mer frequency, TF over GST control); in the experiment with ERG, 1.2 fold enrichment (6-mer frequency, TF over GST control); with ELF1, 1.26 fold enrichment (6-mer frequency, TF over GST control); with EHF, 1.14 fold enrichment (6-mer frequency, TF over GST control). Further, the binding signal with SPI1 is 1.26 fold enrichment (6-mer frequency, TF over GST control); with SPIB, 1.31 fold enrichment (6-mer frequency, TF over GST control); with ELK3, 1.32 fold enrichment (6-mer frequency, TF over GST control).
